Columns and labels:
[1] = system: Human papillomavirus type 1a protein E7 (residues 44-93); experiment: HPV1a E7 fragment binders on microarrays, primary screen, biochemical, small-molecule microarray, residues 44-93, 635 nm fluorescence (AID 1108); settings: small-molecule microarray binding, fluorescence 635 nm; higher = more signal;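 note: E7 fragment applied at 1 µg/mL in TBST for 1 h at 4 C; score combines spot fluorescence with its signal to noise ratio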
[2] = modulators of HCV replicon luciferase signal, primary screen, HCV replication inhibitor project, Huh7 cells, luciferase reporter (AID 1109); settings: 48 h, higher = more signal;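 note: huh7 hepatoma cells harbouring a luciferase neomycin HCV replicon reporter; luciferase luminescence as measure of HCV replicon replication; test concentration not given here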
[3] = target: Left-right determination factor 2 (Homo sapiens) (UniProt O00292); experiment: LEFTY2 binders on small-molecule microarrays, primary screen, biochemical, small-molecule microarray, 635 nm fluorescence scan (AID 1110); settings: LEFTY2 binding, higher = more signal
[4] = target: Calmodulin-1 (Homo sapiens) (UniProt P0DP23); experiment: CALM1 binders on microarrays, EGTA buffer, profiling panel, biochemical, small-molecule microarray, Cy5-labelled CALM1 (AID 1111); settings: Cy5-CALM1 binding fluorescence, higher = more signal;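 note: labelled calmodulin applied in Tris saline Tween buffer holding calcium plus EGTA and DTT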
[5] = target: Calmodulin-1 (Homo sapiens) (UniProt P0DP23); experiment: calcium-bound CALM1 binders on microarrays, profiling panel, artefact control for SMM control-protein annotation, biochemical, small-molecule microarray, Cy5-labelled CALM1, plus calcium (AID 1112); settings: Cy5-CALM1 binding fluorescence, higher = more signal;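 note: score merges spot fluorescence with signal to noise from triplicate slides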
[6] = small-molecule microarray binders of probe aWnt5a, primary screen, biochemical, biotinylated probe, 635/667 nm fluorescence (AID 1113); settings: higher = more signal;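 note: score merges 667 nm fluorescence intensity with signal-to-noise per printed feature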
[7] = small-molecule microarray binders of probe aShh, primary screen, biochemical, biotinylated probe, 635/667 nm fluorescence (AID 1114); settings: higher = more signal;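 note: probe is biotin-labelled aShh protein from a stem cell growth factor screen; measures binding of labelled protein to compounds printed on the slide; score merges feature fluorescence at 667 nm with signal-to-noise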
[8] = small-molecule microarray binders of probe aNog, primary screen, biochemical, biotinylated probe, 635/667 nm fluorescence (AID 1115); settings: higher = more signal;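 note: probe is biotinylated aNog protein used at 0.15 µg/mL for 1 h at 4 C; z-score combines 667 nm fluorescence of each spot with its signal to noise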
[9] = target: Torsin-1A-interacting protein 1 (Homo sapiens) (UniProt Q5JTV8); experiment: LAP1 binders from COS7 cell lysate, primary screen, small-molecule microarray, 635/667 nm fluorescence (AID 1116); settings: COS7-hLAP1 lysate binding, 635 nm fluorescence, higher = more signal
[10] = target: Alpha-bungarotoxin (Bungarus multicinctus) (UniProt P60615); experiment: alpha-bungarotoxin binders on microarray, profiling panel, artefact control for SMM control protein annotation, biochemical, small-molecule microarray, Alexa647 label, 635/667 nm fluorescence (AID 1117); settings: alpha-BTX-A647 binding fluorescence, higher = more signal
Sequence of Alpha-bungarotoxin (Bungarus multicinctus) (P60615 whole entry, looked up): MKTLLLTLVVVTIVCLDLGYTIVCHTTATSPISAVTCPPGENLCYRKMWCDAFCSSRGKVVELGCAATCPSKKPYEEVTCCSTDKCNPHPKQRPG

Sequence of Torsin-1A-interacting protein 1 (Homo sapiens) (Q5JTV8 whole entry, looked up): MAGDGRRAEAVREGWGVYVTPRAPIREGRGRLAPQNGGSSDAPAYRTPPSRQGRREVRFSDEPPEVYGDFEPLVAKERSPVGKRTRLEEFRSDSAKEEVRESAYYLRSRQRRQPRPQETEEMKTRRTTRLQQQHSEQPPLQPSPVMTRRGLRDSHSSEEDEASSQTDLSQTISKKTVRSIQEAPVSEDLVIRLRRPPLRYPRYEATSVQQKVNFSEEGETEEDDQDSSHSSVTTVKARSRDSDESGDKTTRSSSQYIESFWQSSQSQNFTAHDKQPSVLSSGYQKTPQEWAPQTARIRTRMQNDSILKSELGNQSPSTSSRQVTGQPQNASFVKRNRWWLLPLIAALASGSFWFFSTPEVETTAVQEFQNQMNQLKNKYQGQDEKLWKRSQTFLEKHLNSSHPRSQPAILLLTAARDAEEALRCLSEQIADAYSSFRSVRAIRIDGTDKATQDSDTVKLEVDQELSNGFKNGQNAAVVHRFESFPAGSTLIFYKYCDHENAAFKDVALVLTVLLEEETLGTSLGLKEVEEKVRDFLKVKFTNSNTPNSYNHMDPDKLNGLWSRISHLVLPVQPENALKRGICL
Sequence of Left-right determination factor 2 (Homo sapiens) (O00292 whole entry, looked up): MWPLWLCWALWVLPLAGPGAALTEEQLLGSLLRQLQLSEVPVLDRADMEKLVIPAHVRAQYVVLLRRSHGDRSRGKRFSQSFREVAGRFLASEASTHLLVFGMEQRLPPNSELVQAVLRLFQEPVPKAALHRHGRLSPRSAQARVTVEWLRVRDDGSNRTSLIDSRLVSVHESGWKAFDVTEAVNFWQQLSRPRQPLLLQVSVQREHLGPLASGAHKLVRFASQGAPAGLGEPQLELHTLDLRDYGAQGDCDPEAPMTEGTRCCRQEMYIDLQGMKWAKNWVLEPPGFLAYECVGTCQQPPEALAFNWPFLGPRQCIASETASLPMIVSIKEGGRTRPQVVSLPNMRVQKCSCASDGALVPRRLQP

Structure (SMILES)	composite z-score [1]	z-score [2]	composite z-score [3]	composite z-score [4]	composite z-score [5]	composite z-score [6]	composite z-score [7]	composite z-score [8]	composite z-score [9]	composite z-score [10]
C=CC[C@]1(C(=O)NCCCOC)N=C(c2ccc(OCCCO)cc2)O[C@H]1c1ccccc1N=[N+]=[N-]	1.05	-0.682	-0.338	2.08	0.312	0.191	0.535	1.8	1.47	0.928
CCOC(=O)C[C@H]1[C@H](OC(=O)c2cc3ccccc3oc2=O)[C@@H](NC(=O)C2CCCCC2)c2cc(OCCCO)ccc2N1C(=O)c1ccccc1	0.992	-0.947	0.493	-0.105	-0.236	-0.0405	-0.138	-0.266	0.294	-0.0403
CCCCCN1CC=CC23O[C@@H]4/C=C\CCCOC(=O)C4[C@H]2C(=O)N(CCCO)[C@@H]3C1=O (stereo not given in full)	0.626	-0.549	-0.174	-0.113	0.132	-0.128	-0.214	-0.244	2.88	-0.0566
O=C1O[C@@H](c2ccccc2)[C@@H](c2ccccc2)N2[C@@H](c3ccccc3OCCO)[C@]3(C(=O)Nc4ccc(C#CC5=CCCCC5)cc43)[C@@H](C(=O)Nc3nc4ccccc4s3)[C@H]12	1.4	-2.52	0.501	1.32	0.337	-0.0084	0.356	-0.167	0.705	1.32
O=C1OCCC/C=C\[C@H]2OC34C=CCN(CCN5CCOCC5)C(=O)[C@H]3N(CCCO)C(=O)[C@@H]4C12 (stereo not given in full)	-0.941	-0.61	-0.27	-1.01	-0.147	-0.18	-0.26	-0.23	1.05	1.19
O=C1O[C@H](c2ccccc2)[C@H](c2ccccc2)N2[C@H]1[C@@H](C(=O)Nc1nc3ccccc3s1)[C@]1(C(=O)Nc3ccc(C#CCCO)cc31)[C@H]2c1ccc(OCCO)cc1	1.39	-1.65	0.436	1.26	0.0502	0.0927	0.184	1.15	1.07	0.753
CCCC[C@H]1OB(O)C[C@H]2C1=C(COc1ccccc1)C[C@H]1C(=O)N(C)C(=O)[C@H]12	-0.121	-0.271	0.283	-0.515	-0.255	0.0438	0.0899	-0.106	0.101	0.0648
COc1ccc(C(O)C2C=CC3C(=O)NC(=O)C3N2Nc2ccccn2)c2ccccc12 (stereo not given)	-0.266	0.307	0.315	-0.0051	-0.194	-0.219	0.147	-0.0863	-0.259	0.172
COC(=O)[C@@]1(Cc2ccc(OC)cc2)[C@H]2c3cc(C(=O)N(C)C)n(Cc4cccc5ccccc45)c3C[C@H]2CN1C(=O)c1ccccc1	1.48	-2.35	0.243	1.48	0.94	0.346	1.33	2.12	1.41	0.563
O=C1OCCC/C=C\[C@H]2OC34C=CCN(Cn5nnc6ccccc65)C(=O)[C@H]3N(CCCCCCO)C(=O)[C@@H]4C12 (stereo not given in full)	-0.311	-0.625	-1.17	-0.824	-0.317	-0.18	-0.0035	0.599	-0.401	-0.716
O=C1OCCC/C=C\[C@H]2OC34C=CCN(Cc5ccccc5)C(=O)[C@H]3N(CCCCCCO)C(=O)[C@@H]4C12 (stereo not given in full)	0.103	-1.3	-1.74	-0.046	0.572	-0.206	-0.0337	-0.355	-1.03	-0.313
Cc1ccc(S[C@]2(C(=O)NCC(C)C)CC(=O)N(Cc3cc(C(F)(F)F)cc(C(F)(F)F)c3)[C@@H]2c2ccc(CO)cc2I)cc1	0.133	-1.01	-2.48	-0.571	0.0903	-0.166	0.108	0.225	0.116	-1.05
CCCCC=C[C@@H](NC(=O)Oc1cccc(C(F)(F)F)c1)c1ccccc1	1.18	-1.07	-0.143	1.85	1.11	1.04	1.97	0.59	0.503	1.62
O=C1NC(=O)C2C1C=CC(C(O)C(c1ccccc1)c1ccccc1)N2Nc1ccc(Cl)cc1Cl (stereo not given)	1.36	-1.75	-0.5	1.81	0.625	0.065	0.234	1.41	0.343	0.503
CC[C@@H]1C=C(C(=O)O)[C@H](c2ccco2)N1S(=O)(=O)c1ccc(C)cc1	-0.11	-1.22	-0.0532	-0.256	-0.841	-0.0529	-0.0146	0.0051	0.018	0.396
[N-]=[N+]=Nc1ccccc1C[C@]1(C(N)=O)N=C(c2ccc(OCCCO)cc2)O[C@H]1c1ccccc1	1.43	-0.947	-0.932	1.59	0.0189	-0.0721	0.0723	-0.235	2.05	1.03
CS(=O)(=O)CCOC(=O)C1=CC(CCCO)=CC(c2ccc(CN3CCCC3)cc2)N(Cc2cc3c(cc2Br)OCO3)C=C1C(=O)OCCS(C)(=O)=O (stereo not given)	0.981	-2.33	0.538	1.33	0.484	0.0765	0.171	1.27	2.44	1.62
